# Experimental data as given in the supplement of paper PMC11417369.
# ± gives the standard deviation of the averaged measurements. In all, about 25,000 sequences were measured (“ln(normalized median fluorescence intensity)”: median about 7.9, highest 2% from about 11 on). What follows is part of a selection rich in the highest values, with near analogues and random picks from the rest.
# System: PfAP2-I AP2 domain 3 (GST-tagged)
# Experiment: gcPBM binding intensity (ln(normalized median fluorescence intensity)); higher = stronger DNA binding
# How it was run: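 Alexa488 anti-GST antibody, scanned at 488 nm, detected GST-tagged P. falciparum DNA-binding domains that had been expressed in E. coli and incubated for 1 h on an Agilent 4 × 180k array. The array carried primer-extended double-stranded 36-bp intergenic genomic probes and negative controls. Binding intensity is the highest Masliner-normalised natural-log median intensity across replicate spots of either orientation of each probe.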
row,Sequence,gcPBM binding intensity (ln)
1,AAAAATATAATATAATGTACACATAAACAAAAAAAA [XGTACX_site3658],7.92 ± 0.57
2,CGAATAAATATATGTAGTACATGTTGTAGATAATTT [XGTACX_site1218],8.01 ± 0.48
3,TAATATAATCTGAGTGCACACAAATAAATAAACATA [CACACA_site8032],10.5 ± 0.14
4,AAAAATAATGCACATATATATAATATGTATATGTAT [CACACA_negctrl_site443],11 ± 0.6
5,CGTTATATCAAAGGAGTGCATTATGAATACGTTTTA [GTGCAC_site9837],11.4 ± 0.65
6,TAGGCGTTTAATAAAAGTACCCACACATATATTATT [XGTACX_site1932],7.68 ± 0.49
7,ATTTTTCTAAAATACTGTACAAAGGTGCATAAAAAG [XGTACX_site4425],11.8 ± 0.87
8,CCTACAATTCGTAATACACACACATATATATATATA [CACACA_site9251],9.29 ± 0.25
9,AATGTCATCATATTCATATATATTTATTTCTTTTTG [GTGCAC_negctrl_site500],7.68 ± 0.57
10,CTATATTTCGTTGGACGTACAAATGTGATAATTAGG [XGTACX_site3232],8.06 ± 0.46
11,ATAAGATAGGCATATACACACATTTATTTACAGATA [CACACA_site5754],7.71 ± 0.67
12,ACTATAAATATATAAATATATATATATATATATATA [GTGCAC_negctrl_site65],9.34 ± 0.8
13,TTATAATACCTACAAAGTACAAACTTAAATATGAAC [XGTACX_site5684],7.68 ± 0.39
14,ACTTTTTATTTTTTACTATATATATATATATATATG [TGCATGCA_negctrl_site463],8.31 ± 0.44
15,AGAAAAATAAACAAATGTACAAATTATTACTATATA [XGTACX_site1087],7.63 ± 0.34
16,TATATATATTTATGCACACAAAATATATTATAGAAT [CACACA_site3740],9.99 ± 0.4
17,AAATCAAACTTTGGTGTGCACAAATATATACATATA [GTGCAC_site9986],10.545 ± 0.007
18,AAAAGGGAAATAAAATAAAAAAAGAAACATATATAG [CACACA_negctrl_site455],7.72 ± 0.76
19,ATGATGTCTTTATATTGTACATATATGAAGACGTTA [XGTACX_site7751],7.79 ± 0.29

row,Sequence,gcPBM binding intensity (ln)
1,TTTTTCTATAAAAAATGTACATATTTTATGAAGGAA [XGTACX_site821],7.96 ± 0.5
2,TTTTTTTTTTTTAATGCACACAGTGAACTTTTACTT [CACACA_site3567],11.3 ± 0.36
3,TTAATATTAATATATTGTACATATATGCACATATTT [XGTACX_site6569],9.1 ± 0.18
4,TATAATAATATTATAGTGCATATTATTTATATATAA [GTGCAC_site9820],9.72 ± 0.16
5,ACTTAGGAAATAAAACGTACATTAAATATATACATA [XGTACX_site2990],7.84 ± 0.35
6,ATTATGCACCAACACACACACACACTCCTAAAAAAT [CACACA_site8822],11.4 ± 0.95
7,TATATCATATAAAACCGTACATACATACTTAATTGT [XGTACX_site6822],7.8 ± 0.29
8,AAGGAAAATTTTTGGTGTACACAAAAAAATCCAAAA [XGTACX_site3596],8.46 ± 0.057
9,TATTTAATTATATAAAATTAAATTTTTAATTCTTCC [CACACA_negctrl_site473],7.28 ± 0.53
10,AAAAGAAAATATATGTGTACTAAAATATATATATAT [XGTACX_site3817],9.455 ± 0.021
11,CTCATAGTTGGGTGCACACAAAAAATTAAAAAAATA [CACACA_site3032],11.1 ± 0.81
12,TTGTTCTTTTTTTTTTTATTTTTTAATTTGAAAAGA [CACACA_negctrl_site209],7.72 ± 0.5
13,TTGTTTTGGATTATCACACATATAATATATACTCAT [CACACA_site4780],7.82 ± 0.68
14,TTTCTTTTTTTTTGAAGTACATAAAAATATAAAAAA [XGTACX_site311],8.03 ± 0.085
15,AAATCCATATAGGATTGTACATATATTATATATATA [XGTACX_site8818],8.46 ± 0.39
16,TTAACTTTTTTATATGCACACATAAACAAGGATATA [CACACA_site8932],9.57 ± 0.3
17,ATTGTTATTTATTGTGTGCGCATTAATACATACATA [GTGCAC_site9982],8.95 ± 0.41
18,AAAAAAAAATAATATTGTACACACATAAATTCTTTG [XGTACX_site4315],7.51 ± 0.47
19,CTATAATATTAGTGCACACACAAAAATGTACTAAAC [CACACA_site6442],11.6 ± 0.62

row,Sequence,gcPBM binding intensity (ln)
1,AAAATAAATAAAAAAAGTACATATATAATTTATAAA [XGTACX_site2411],7.75 ± 0.39
2,TTGTAATTTATTCAAACACACAATTTGGACCTTTTT [CACACA_site1063],7.45 ± 0.51
3,TAGGGATTATACCACACACACATACACATAAATATA [CACACA_site3178],7.86 ± 0.32
4,TTCATTAAAGTTATTACACACAGTTCTTCAACCAAA [CACACA_site7613],7.88 ± 0.46
5,AAAAAAAAAAAAAAAAAAAGAAAAGAAAATAGGGTT [GTGCAC_negctrl_site421],8.96 ± 0.22
6,ATATTATGTGATTGTGCACACTGGAGATTTTTTTTA [CACACA_site1453],10.9 ± 0.17
7,GAAAGAAGCATAAATGTACACACATATTTATATATT [CACACA_site8368],7.74 ± 0.4
8,TATCTTCAAGTATGTACACACTATATATAATAAAAT [CACACA_site5368],8.11 ± 0.13
9,AATTTAATATAATGCACACATAAAAAAAAAAAAAAA [CACACA_site123],11.2 ± 0.78
10,AAATAACAAAAGAAGGTGCTCATAAAAATTCATACA [GTGCAC_site9864],8.51 ± 0.28
11,TTGTACAAAAATAATGCACACTATATCAAGTTTTTT [CACACA_site5898],10.9 ± 0.7
12,TGGGAAAAAATATATGCACACCCCCCAAAAAAAAAA [CACACA_site8696],11.5 ± 0.52
13,TGTGTAATATTCTGTTGTACATAACTCATAAATAAA [XGTACX_site5308],7.95 ± 0.31
14,AAAAAAAAGTTGTAAGTGCATGTATATAATAATATT,8.42 ± 0.54
15,TCAGATCCATAGAAGGTGCAAATAACAAAAATACAA [GTGCAC_site9610],11 ± 0.43
16,ACCTTATAAAAAAAAAGTACATATATAAATAATAAA [XGTACX_site4338],8.29 ± 0.13
17,TATTCAATACTTAATGCACACAATAAAAAAAATATG [CACACA_site2467],10.9 ± 0.71
18,TGTACACCCAGAAATGCACACACATATATATATATA [CACACA_site8716],9.54 ± 0.18
